Broadly, the viability is a read-out of living cells in per cent, often relative to untreated cells.

The structures appear in SMILES notation. Results filed as inconclusive are left out. Calls of active or inactive are those of the source. Calls come from the whole dose curve; as a rule, active = well fitted cell-killing curve with a large enough effect; inconclusive = small, poorly fitted or top-dose-only effect, or effect the other way; inactive = no such curve, though single readings can be large or run the other way.
Potency is the fitted concentration of half-maximal effect.

This test in a line: Quantitative highthroughput screen to assess conditional lethalithy of SEM cells grown in Human Plasma-Like Medium with dialyzed fetal bovine serum (HPLM+ds) (AID 1963882). Note: nearly all actives have a fitted effect of over 35% in size. As to conditions: SEM B-ALL cells in HPLM+ds, CellTiter-Glo viability, 48 h; series mostly up to 45.8 µM; viability: at the top concentration. From the text: Assay Provider: Jason Cantor Ph.D.
Department of Biochemistry
University of Wisconsin-Madison, Madison, WI, USA
Chemical screening studies have identified drug sensitivities across hundreds of cancer cell lines but most putative therapeutics fail to translate. Discovery and development of drug candidates in models that more accurately reflect nutrient levels in human blood is a major challenge. Here we performed high-throughput screens in conventional versus Human Plasma-Like Medium (HPLM) to identify compounds that were "missed" when screening using the artificial culture condition. Sets of conditional anticancer compounds spanned phases of clinical development and included non-oncology drugs were assessed. […] We also traced conditional phenotypes for several chemotherapeutics to availability of HPLM-specific metabolites and confirmed others for compounds whose reported targets are encoded by nonessential genes. Our findings establish generalizable strategies for exploiting conditional lethality in HPLM to reveal therapeutic candidates and mechanisms of action in cancer cells.
Described herein are the results of each viability screens against three cell lines: NOMO1 (an acute myeloid leukemia cell line); P12-Ichikawa (a T-cell acute lymphoblastic leukemia); and SEM (a B-cell ALL). Each assay was screened using 3 different cell culture media: homemade human plasma-Like medium with 10% dialyzed fetal bovine serum (HPLM+ds); RPMI1640 with 10% untreated FBS and 5mM glucose (RPMI+s); and RPMI1640 with 10% dialyzed fetal bovine serum and 5 mM glucose (RPMI+ds).
PROTOCOL TABLE (as described by Inglese J, Shamu CE and Guy RK. 2007)
SEQUENCE No. (e.g., 1, 2, 3, etc.); […] (e.g., Cells, Incubation, Reagent, etc.); VALUE and DESCRIPTION.
1; Cells; 5 uL; white, solid bottom 1536-well Greiner assay plate.
2; Compounds; 23 nL; Kalypsis pin tool (Wako USA) equipped with a 1536-well pin head to transfer to the assay plates.
3; Incubation; 48 hours; 37C incubation.
4; Reagent; 3 uL; CellTiter Glo (Promega).
5; Incubation; 5 min, room temperature
6; Detection; Luminescence, Viewlux PerkinElmer.
NOTES (numbers refer to Sequence numbers above)
1. Briefly, 5 ul of cell reagent was dispensed using a Multidrop Combi Dispenser. The NOMO1 and SEM cells were plated at 500 cells/well and the P12-Ichikawa line at 1000 cells/well.
2. After seeding the cells, 23 nL of MIPE 4.1 library compounds (in DMSO) were added to each plate using a Kalypsys 1536 Pintool dispenser. Bortezomib at final concentration of […] and DMSO were added to each plate as positive and negative controls respectively. For each screen, MIPE 4.1 compounds were added over an eleven-point concentration range […] in 3-fold dilutions.
3. Each plate was covered with a stainless steel gasketed lid to prevent evaporation and incubated for 48 hour at 37C, 95% relative humidity, and 5% CO2.
4-5. Three microliter CellTilter-GloTM luminescent substrate mix (Promega) reagent was added to the assay plate and incubated at room temperature for 5 min.
6. The luminescence signal was measured using a ViewLux (PerkinElmer) multiplate reader with a 2 second exposure time per plate. Data for each compound were normalized as percent viability such that measurements for DMSO and the empty well controls in each plate were defined as 100% and 0%, respectively.
A general note: Cellular ATP, detected with luciferase, serves as a proxy for viable cell number.
As for `COc1cc(C(=O)N2CC[C@@H](O)[C@@H](N)C2)cc2nc(-c3cc4ccccc4n3CC3CC3)n(C)c12`, the Potency was 1320 nM (active). As to `CCCCCC[C@H]1C(=O)O[C@H](C)[C@H](NC(=O)c2cccc(NC=O)c2O)C(=O)O[C@@H](C)[C@@H]1OC(=O)CC(C)C`, the “viability” value is 85.9% (inactive). Consider `O=c1[nH]c2ccccc2n1C1CCN(Cc2ccc(-c3[nH]c4cc5ncnc5cc4nc3-c3ccccc3)cc2)CC1`, for which the “viability” value was 80.5% (inactive). On to `Cc1ncc(OC[C@@]2(c3cccc(F)c3)C[C@H]2C(=O)Nc2ccc(F)cn2)c(C)n1`, for which the “viability” value is 82.7% (inactive).

Take `O=c1cccc2n1CC1CNC[C@H]2C1`: the “viability” value is 92.5% (inactive).

With `CC(=O)N(C)c1cccc(-c2ccnc3c(C(=O)c4cccs4)cnn23)c1`, the “viability” value is 92.7% (inactive). With `O=C(Oc1ccc([N+](=O)[O-])cc1)N1CCC(C(O)(c2ccc3c(c2)OCO3)c2ccc3c(c2)OCO3)CC1`, the “viability” value is 99.5% (inactive). For the molecule `CC(C)(O)C=CC(=O)[C@](C)(O)[C@H]1[C@H](O)C[C@]2(C)[C@@H]3CC=C4[C@@H](C=C(O)C(=O)C4(C)C)[C@]3(C)C(=O)C[C@@]12C`, the Potency is 59 nM (active).

On to `C[C@]12CCC(=O)C(O)=C1CC[C@@H]1[C@H]3CCC(=O)[C@@]3(C)CC[C@@H]12`, for which the “viability” value is 97.3% (inactive).

With `CC(O)(CS(=O)(=O)c1ccc(F)cc1)C(=O)Nc1ccc(C#N)c(C(F)(F)F)c1` (stereo not given), the “viability” value is 75.3% (inactive).

For `CC[C@H]1C=CC=CC[C@@H](C)[C@H](O)[C@@](C)(O)C(=O)[C@@H](C)[C@H](O)[C@@H](C)C(=O)[C@@H](C)[C@H](O)[C@@H](C)C=CC(=O)O[C@@H]2[C@@H](C)[C@H](CC1)O[C@]1(CC[C@H](C)[C@H](C[C@@H](C)O)O1)[C@H]2C`, the Potency is 5900 nM (active). `CC(C)(C)c1cc(C=C(C#N)C#N)cc(Br)c1O`: the “viability” value was 96% (inactive). Same read-out and setting: the result for `COC[C@H]1OC(=O)c2coc3c2[C@@]1(C)C1=C(C3=O)C2CCC(=O)[C@@]2(C)C[C@H]1OC(C)=O` (stereo not given in full) reads 105% (inactive). For the molecule `O=C(Oc1ccc([N+](=O)[O-])cc1)N1CCN(Cc2cccc(Oc3ccccc3)c2)CC1`, the “viability” value was 103% (inactive). For `COc1ccc2c(c1)[C@]13CCCCC1C(C2)N(C)CC3` (stereo not given in full), the “viability” value is 118% (inactive). On the same count and under the same terms, the result for `CC(=O)OCC1=C(C(=O)O)N2C(=O)[C@@H](N)[C@@H]2SC1` reads 80.5% (inactive); that for `CC(N[C@H]1C[C@H]1c1ccccc1)c1ccc2c(c1)OCCO2` (stereo not given in full), 91.8% (inactive). Consider `C[C@@]12OC(=O)[C@]1([C@@H](O)[C@@H]1C=CCCC1)NC(=O)[C@H]2CCCl`, for which the Potency was 52.6 nM (active).

Consider `O=P1(NCCCl)OCCCN1CCCl` (stereo not given), for which the Potency is 18700 nM (active). Consider `COc1cc2cc(c1Cl)N(C)C(=O)C[C@H](OC(=O)C(C)C)[C@]1(C)O[C@H]1[C@H](C)[C@@H]1C[C@@](O)(NC(=O)O1)[C@H](OC)C=CC=C(C)C2`, for which the “viability” value was 2.42% (inactive). On the same count and under the same terms, the figure for `C[C@H]([C@H](O)CCC(C)(C)O)[C@H]1CC[C@@]2(O)C3=CC(=O)[C@@H]4C[C@@H](O)[C@@H](O)C[C@]4(C)[C@@H]3CC[C@]12C` is 98.5% (inactive).

As to `Cn1c(CCCC(=O)O)nc2cc(N(CCCl)CCCl)ccc21`, the “viability” value is 89.8% (inactive). Same read-out and setting: the figure for `COC1=C[C@@H]2[C@@H]3Cc4ccc(OC)c(O)c4[C@]2(CCN3C)CC1=O` is 98.8% (inactive); for `CC(C)(C)[C@]1(O)C[C@@H]2OC(=O)C[C@@]23C(=O)O[C@@H]2OC(=O)[C@H](O)C213` (stereo not given in full) it is 103% (inactive). `Cc1[nH]nc2ccc(-c3cncc(OC[C@@H](N)Cc4c[nH]c5ccccc45)c3)cc12`: the Potency was 187 nM (active). On to `CC=C(C)C(=O)N[C@@H](c1ccccc1)[C@@H](O)C(=O)O[C@H]1C[C@@]2(O)[C@@H](OC(=O)c3ccccc3)[C@@H]3[C@]4(OC(C)=O)CO[C@@H]4C[C@H](O)[C@@]3(C)C(=O)[C@H](OC(C)=O)C(=C1C)C2(C)C`, for which the “viability” value was 21.9% (inactive). On the same count and under the same terms, the result for `c1cc2c(cc1[C@H]1OC[C@H]3[C@H]1CO[C@H]3c1ccc3c(c1)OCO3)OCO2` reads 70.8% (inactive); that for `O=[N+]([O-])c1ncc[nH]1`, 67.7% (inactive); that for `O=C1C=CC[C@@H]2[C@H]3CCCN4CCC[C@@H](CN12)[C@@H]34`, 103% (inactive). In the case of `CC(C)[C@H]1C(=O)N[C@H](CO)Cc2c[nH]c3cccc(c23)N1C`, the “viability” value was 64.4% (inactive). Regarding `Cc1nc(-c2ccc(-c3ccc(C(=O)N4CCc5cc6c(cc54)C4(CCN(C)CC4)CO6)cc3)c(C)c2)no1`, the “viability” value was 105% (inactive). With `CC(C)c1cccc(C(C)C)c1O`, the “viability” value was 98.5% (inactive). Turning to `CC(=O)Nc1ccc(OC[C@](C)(O)C(=O)Nc2ccc([N+](=O)[O-])c(C(F)(F)F)c2)cc1`, the “viability” value was 65.7% (inactive). Take `O=S(=O)(F)Cc1ccccc1`: the “viability” value was 85.7% (inactive). Consider `C[C@](O)(CS(=O)(=O)c1ccc(F)cc1)C(=O)Nc1ccc(C#N)c(C(F)(F)F)c1`, for which the “viability” value is 87.9% (inactive). Turning to `C[C@@H]1CC[C@@]2(OC1)O[C@H]1C[C@H]3[C@@H]4CC=C5C[C@@H](O[C@@H]6O[C@H](CO)[C@@H](O[C@@H]7O[C@@H](C)[C@H](O)[C@@H](O)[C@@H]7O)[C@H](O)[C@@H]6O[C@@H]6O[C@@H](C)[C@H](O)[C@@H](O)[C@@H]6O)CC[C@]5(C)[C@@H]4CC[C@]3(C)[C@@H]1[C@H]2C`, the Potency was 18700 nM (active).

As for `O=C(O)c1nn(Cc2ccc(Cl)cc2Cl)c2ccccc12`, the “viability” value is 67.4% (inactive). Turning to `CC1=NN=C(c2ccc(N)cc2)c2cc3c(cc2C1)OCO3`, the “viability” value is 80.2% (inactive).

Take `CC(C)(O)C(=O)Nc1ccc([N+](=O)[O-])c(C(F)(F)F)c1`: the “viability” value was 93.8% (inactive).

Regarding `C#C[C@]1(O)C=C[C@@H]2[C@@H]3CCC4=CC(=O)CC[C@@H]4[C@H]3CC[C@@]21CC`, the “viability” value is 113% (inactive).
